Source: PubChem (National Center for Advancing Translational Sciences (NCATS))
KB-3-1 tox = kills parental KB-3-1 adenocarcinoma cells; KB-3-1 viability, CellTiter-Glo ATP luminescence, 72 h; Potency, µM (series often up to 46.1 µM), actives largely listed as cytotoxic; actives 1.4% (n = 400,000); AID 1347075; also: potency is read from the fitted curve at half-maximal effect; % is scaled to controls: 0 for no effect and ±100 for the full control effect; nearly all actives have a fitted effect of over 60% in size
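72 h, 37 °C compound treatment of KB-3-1 parental cells; CellTiter-Glo added, 10 min, luminescence read. Data corrected against DMSO-only plates and normalized before curve fitting.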
SW480 rereplic = DNA re-replication induction in SW480 cells | actives 1.8% (n = 340,000) | AID 624297 | Potency, µM (top dose mostly 46.1 µM), without a hit: at the top dose re-replication activation, actives largely listed as activators | SW480 DNA re-replication, Hoechst DNA content imaging, 48 h; also: potency is read from the fitted curve at half-maximal effect; % of control where 0% means no effect; nearly all actives have a fitted effect of over 55% in size
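Cells (250 per well) received 23 nL compound or DMSO by pin tool and were kept 48 hr at 37 C, 5% CO2. Nuclei were then stained with Hoechst for 40 min and scanned for DNA content.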
IL-1B inflam inh = blocks inflammasome-driven IL-1 beta release | THP-1 LPS/ATP IL-1B secretion, AlphaLISA, 16 h; hits give low values | activity change, % at 57.5 µM | actives 4.7% (n = 360,000) | AID 743279; in the data active = activity change below about -50%; inconclusive = mostly about -30% to -49%; also: % is scaled to controls: 0 for no effect and ±100 for the full control effect
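THP-1 cells pretreated 1 hr with compounds (up to 57.5 uM final), then stimulated with LPS (250 ng/mL final) plus ATP (1.25 mM final); secreted IL-1B measured by AlphaLISA after 16 hr, decreased signal indicating inhibition.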
MCF10A rerep = DNA re-replication induction in MCF 10a cells; MCF 10A DNA re-replication, Hoechst nuclear intensity, 48 h; AID 624296; actives 2.9% (n = 350,000); Potency, µM (series often up to 46.1 µM), inactives show at the top dose activity, positive = re-replication, hits mostly activators; also: potency is read from the fitted curve at half-maximal effect; % of control where 0% means no effect; nearly all actives have a fitted effect of over 50% in size
KB-V1 cytotox = KB-V1 MDR subline cytotoxicity; Potency, µM (highest dose often 46.1 µM), hits mostly cytotoxic; KB-V1 MDR cells viability, CellTiter-Glo, 72 h; actives 3.4% (n = 400,000); also: potency is read from the fitted curve at half-maximal effect; % is scaled to controls: 0 for no effect and ±100 for the full control effect; nearly all actives have a fitted effect of over 60% in size
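Following 72 h at 37 degrees C with compound, KB-V1 cell viability was read by CellTiter-Glo luminescence, medium being phenol-red-free DMEM plus 10% FBS; concentration-response parameters came from normalized, curve-fitted qHTS data.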
* hit, by the source's call; i = inactive; ? = inconclusive; / = no result given; ! = repeats disagree. This is a sample that favours compounds with a hit; in the whole collection about 9.9% have one here. Unless noted, calls follow the shape of the dose curve; as a rule, active = well fitted curve in the direction sought with a large enough effect; inconclusive = small, poorly fitted or top-dose-only effect, or another doubt; inactive = no such curve, though single readings can be large; an effect the other way counts as inactive or inconclusive.

SMILES	KB-3-1 tox	SW480 rereplic	IL-1B inflam inh	MCF10A rerep	KB-V1 cytotox
O=C(Cc1csc(NC(=O)c2ccccc2)n1)NO	i	4.2%	-57.6*	-0.2%	i
Cc1ccc2nc(NC(=O)CSc3nc4c(c(=O)n3C)SC(C)C4)sc2c1 (stereo unspecified)	i	0.7%	-56.3*	-10.4%	i
CCc1ccccc1NC(=O)CNC(=O)CSC(=S)N1CCCC1	i	-25.1%	-5.2	-4.9%	i
Cc1ccc(NC(=O)CSc2ccc(-c3ccccn3)nn2)cc1	i	-1.7%	122.2	3.2%	?
Cc1ccccc1CNC(=O)c1ccc2c(c1)c(C)c(C)n2C	i	/	/	/	i
Cc1ccccc1-n1nc(C(=O)c2cccs2)cc(-c2nc3ccccc3[nH]2)c1=N	i	?	13.7	26.4%	2.31µM*
CCOC(=O)c1c(NC(=O)CSc2nc3nc(C)cc(C)n3n2)sc(CC)c1C	i	-2.5%	27.8	14.5%	i
Cc1nn(C)c(C(=O)NNC(=S)NCC(C)C)c1Cl	i	?	42.7	7.7%	i
COc1ccc(-c2cn3cc(Br)cnc3n2)cc1	13µM*	?	-8.1	-2.3%	10.3µM*
Cc1nc(-c2ccc(NC(=O)c3ccccc3C)cc2)cs1	?	2.1%	-5.3	10.0%	i
Cc1ccc2c(c1)C1CN(C)CCC1N2S(=O)(=O)c1cccc(C(F)(F)F)c1 (stereo unspecified)	i	-5.0%	-20.1	-3.1%	i
CCc1c(C)sc2c1CCN(Cc1cccc(OC)c1)C2c1ccccc1 (stereo unspecified)	?	/	/	/	i
O=C(C1CCCN(S(=O)(=O)c2cccc3nsnc23)C1)N1CC=C(c2ccccc2)CC1 (stereo unspecified)	?	0.2%	-54.8*	24.5%	?
CN1CCN(C(=O)CSc2nc(-c3cccs3)cc(-c3cccs3)c2C#N)CC1	?	?	-28.2	20.6µM*	?
CC(C)CNC(=S)NNC(=O)c1csc2c1CCCC2	i	-0.3%	?	-6.0%	i
C#CCOCCOCCOCCNc1nc(N2CCN(C(=O)[C@H](CCCCN)n3cc(CN)nn3)CC2)nc(N2CCN(C(=O)[C@H](CCC(=O)O)n3cc([C@@H](N)CCSC)nn3)CC2)n1	i	5.5%	0.0	-3.0%	i
COc1ccc([N+](=O)[O-])cc1NC(=O)Cc1ccc(C)cc1	i	-1.9%	-7.9	6.1%	i
COC(=O)CCC(C)C1CCC2C3CCC4CC(O)CCC4(C)C3CC(O)C12C (stereo unspecified)	i	1.1%	-11.5	20.6µM*	i
COc1cccc(C(=O)Nc2ccc3c(cc2=O)[C@@H](NC(C)=O)CCc2cc(OC)c(OC)c(OC)c2-3)c1	2.91µM*	7.31µM*	54.6	5.8µM*	i
O=C(Nc1ccccc1C(=O)NC1CC1)c1ccccc1	i	-13.9%	-12.2	-4.8%	?
COCCNc1nc(CSc2ccccc2)nc2sc(C)c(C)c12	i	-0.4%	0.0	?	10.3µM*
CCCCOc1cccc(C(=O)Nc2ccc(NC(=O)c3cccs3)cc2)c1	i	6.51µM*	27.9	7.31µM*	i
COc1ccccc1NC(=O)CSc1ncc2c(n1)-c1cc(Cl)ccc1N(Cc1ccccc1)S2(=O)=O	i	/	/	/	i
CCC(=O)Nc1ccc2nc(SCCOc3ccc(C)cc3OC)sc2c1	i	/	/	/	i
CN(C)S(=O)(=O)c1cccc(NC(=O)c2ccc(Sc3nncn3C)c([N+](=O)[O-])c2)c1	i	-20.4%	-16.8	1.0%	i
SMILES	KB-3-1 tox	SW480 rereplic	IL-1B inflam inh	MCF10A rerep	KB-V1 cytotox
CC1(C(=O)N/N=C/c2ccc([N+](=O)[O-])o2)CC1(Br)Br (stereo unspecified)	?	4.61µM*	-90.1*	?	18.4µM*
Cc1cc(=O)[nH]c(N/N=C/c2c(F)c(F)c(F)c(F)c2F)n1	i	1.0%	-92.0*	-2.6%	?
COc1ccc(-c2cc(-c3cccs3)c(C#N)c(SCC(=O)NCc3ccco3)n2)cc1	?	2.59µM*	14.8	1.46µM*	?
Nc1n[nH]c(N)c1N=Nc1ccccc1F	i	-1.7%	-21.4	-1.3%	?
COc1cccc(C2=NC(C)(C)NC(c3ccccc3O)C2)c1 (stereo unspecified)	i	11.1%	?	?	i
CC(=O)c1c(C)[nH]c(C(=O)OCC(=O)Nc2cccc(S(=O)(=O)N3CCCC3)c2)c1C	2.31µM*	-6.3%	36.4	22.7%	?
Cc1ccc(NC(=O)N2CCC(C(=O)c3ccc(F)cc3)CC2)cc1	i	-1.8%	-6.8	10.7%	23.1µM*
Cc1ccc(N/C(N)=N/c2nc(CSc3nnc(N)s3)cc(=O)[nH]2)cc1	i	1.2%	11.0	0.3%	i
Cc1cc(C)nc(N2CCCC(C(=O)NCCc3cccc(F)c3)C2)n1 (stereo unspecified)	i	-7.8%	4.5	-1.3%	18.4µM*
CC(C)c1ccc(S(=O)(=O)c2nnn3c2nc(N2CCCCC2)c2ccccc23)cc1	i	-2.9%	-3.6	-0.2%	i
CCOc1ccccc1NC(=O)Nc1cnccn1	i	6.1%	-27.2	-7.8%	6.51µM*
CCc1nc2ccccc2n2c(-c3ccccc3)c3c(=O)n(C)c(=O)n(C)c3c12	?	/	/	/	i
CCCCNC(=O)c1cc2cc(CC)ccc2[nH]1	i	1.5%	0.0	6.7%	i
CCCCCCNC(=O)Nc1ccccc1	i	-6.2%	-12.8	-3.9%	i
Cc1cccc(NC(=O)CN(C)S(=O)(=O)c2ccc3c(c2)CCC(=O)N3)c1C	i	/	/	/	i
CCOC(=O)c1c(C)oc2nc(C)nc(NCc3ccc(F)cc3)c12	i	/	/	/	i
O=C(Nc1ccccc1C(=O)NCC1CCCO1)c1ccc(Cl)cc1 (stereo unspecified)	/	1.1%	-6.9	-7.8%	/
O=C(COC(=O)C12CC3CC(CC(Br)(C3)C1)C2)Nc1ccc2[nH]c(=O)[nH]c2c1	i	-7.1%	11.7	6.2%	i
Cc1ccc(Cl)cc1-n1c(=O)c2sc3ccccc3c2n(CC(=O)NC2CCCCC2)c1=O	i	/	/	/	i
CCOC(=O)c1c(-c2ccccc2)csc1NC(=S)NC	i	?	23.6	18.4µM*	i
Cc1ccc(C(=O)Nc2ccccc2C(=O)NCc2ccco2)cc1	i	0.4%	-15.9	16.1%	?
N#Cc1c(NCCN)nc(NCc2ccccc2)c2c1CCN(Cc1ccccc1)C2	i	20.6µM*	?	?	i
Cc1ccc(-c2cc(-c3ccccc3)c(C#N)c(N)n2)o1	i	18.4µM*	0.0	18.4µM*	i
CCOc1ccccc1NC(=O)c1cnn2c(C(F)F)cc(-c3ccccc3)nc12	18.4µM*	/	/	/	i
